Measured values taken from PubChem BioAssay (NCI).
About 83,000 compounds went through this panel and 20% of them were active in at least one assay; those are over-represented in the sample as a whole.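 48-hour exposure, single concentration, 96-well plates; percent growth endpoint where 0 means no net growth. Active: below 10.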 Activity calls are given as the source filed them.

Tests used:
Experiment in all cases: NCI-60 one-dose screen, 48 h (100 = growth as untreated, 0 = no growth, -100 = all killed)
[1] = tested on: HCT-15 colon; settings: 10 µM unless noted
[2] = tested on: HT29 colon; settings: 10 µM unless noted
[3] = tested on: SNB-75 CNS; settings: 10 µM unless noted
[4] = tested on: SNB-19 CNS; settings: 10 µM unless noted
[5] = tested on: U251 CNS; settings: 10 µM unless noted
[6] = tested on: PC-3 prostate; settings: 10 µM unless noted
[7] = tested on: SK-MEL-5 melanoma; settings: 10 µM unless noted
[8] = tested on: UACC-62 melanoma; settings: 10 µM unless noted
[9] = tested on: SK-MEL-28 melanoma; settings: 10 µM unless noted
[10] = tested on: EKVX NSCLC; settings: 10 µM unless noted
[11] = tested on: SN12C renal; settings: 10 µM unless noted
[12] = tested on: UO-31 renal; settings: 10 µM unless noted
[13] = tested on: TK-10 renal; settings: 10 µM unless noted
[14] = tested on: ACHN renal; settings: 10 µM unless noted
[15] = tested on: CAKI-1 renal; settings: 10 µM
[16] = tested on: A498 renal; settings: 10 µM unless noted
[17] = tested on: CCRF-CEM leukemia; settings: 10 µM unless noted
[18] = tested on: MOLT-4 leukemia; settings: 10 µM unless noted
[19] = tested on: LOX IMVI melanoma; settings: 10 µM unless noted
[20] = tested on: SK-MEL-2 melanoma; settings: 10 µM unless noted

Measured: growth

O=C1c2c(c3c4cccnc4[nH]c3c3ccc4ccccc4c23)C(=O)N1CCN1CCCCC1
active: [18] 6.84%
inactive: [1] 45.5% | [2] 44.8% | [3] 53.8% | [4] 41.1% | [5] 55.1% | [6] 59.5% | [7] 48.1% | [8] 49.6% | [9] 97% | [10] 78% | [11] 45.2% | [12] 36.9% | [13] 104% | [14] 20% | [15] 22.8% | [16] 80.1% | [17] 17.9%

COc1cc2c3c(n(CCCNC4CCCC4)c(=O)c2cc1OC)-c1cc2c(cc1C3=O)OCO2
active: [1] -68.6% | [2] -55.1% | [5] -87.9% | [6] -84.7% | [19] -82.3% | [10] -67.4% | [11] -60.9% | [13] -97% | [14] -95.5% | [17] -13.8%
inactive: [3] 84.9% | [4] 46.2% | [8] 74% | [9] 95.8% | [12] 76.2% | [15] 11.7% | [16] 80.3%

CC1CCN(S(=O)(=O)c2ncsc2-c2ccccc2)CC1
inactive: [1] 79% | [2] 88.5% | [3] 55.6% | [4] 83% | [5] 57.9% | [6] 80.8% | [7] 96.8% | [8] 96.5% | [9] 75.3% | [20] 96.2% | [10] 74.7% | [11] 95.4% | [12] 86.9% | [13] 127% | [14] 87% | [15] 77.4% | [16] 81.6% | [17] 74.2% | [18] 66.7%

CCC(C)[C@H]1OC(=O)[C@H](C(C)C)N(C)C(=O)[C@@H](C(C)C)OC(=O)[C@H](C(C)C)N(C)C(=O)[C@@H](C(C)CC)OC(=O)[C@H](C(C)C)N(C)C1=O (some centres not stated)
active: [2] 6.93% | [3] -2.11% | [7] -31.5% | [8] 6.11% | [19] 7.89% | [20] -14.6% | [11] 4.12% | [12] -13.6% | [13] -8.95% | [14] 7.98% | [16] -2.54% | [17] 9.05% | [18] -24.2%
inactive: [1] 11.4% | [4] 18.1% | [5] 12.5% | [9] 32.2% | [10] 20.5%

C=C1C(=O)O[C@@H]2/C=C(/C)C3=CC(=O)[C@@](C)(C[C@H](OC(=O)/C(C)=C\C)[C@@H]12)O3
active: [1] -2.86% | [2] -38.7% | [19] -44.8% | [20] -28.5% | [12] -85.4% | [13] -18% | [14] -39.1% | [15] 6.13% | [17] -14.9% | [18] 0.44%
inactive: [3] 44.4% | [4] 64.4% | [5] 28.8% | [6] 36.6% | [10] 21.6% | [16] 59.5%

COc1ccc([C@@H]2[C@@H](O)C(=O)N2c2cc(OC)c(OC)c(OC)c2)cc1Cl
inactive: [1] 10.5% | [2] 12.8% | [3] 53.4% | [4] 30% | [6] 17.5% | [8] 26.1% | [19] 18.5% | [9] 64.2% | [10] 52.4% | [11] 25.6% | [12] 31.8% | [13] 89.4% | [14] 27.9% | [15] 30.6% | [17] 19.6%
active: [5] 1.75% | [16] -16.9%

C/C(=C(/c1ccc(O)cc1)c1ccc(OCCN(C)C)cc1)c1ccc(Cl)cc1
inactive: [3] 63.8% | [4] 59.7% | [5] 35.3% | [6] 52.1% | [10] 61.4% | [11] 59.1% | [12] 50.6% | [13] 85% | [14] 32.8% | [15] 36.2% | [16] 70.2% | [17] 53% | [18] 11.9%
active: [1] -26.8% | [2] -51.3% | [8] -27.3% | [19] -22.2% | [9] -74.1%

Cc1cc(=O)n2nc(-c3c[nH]c4ccccc34)sc2n1
inactive: [1] 93.5% | [2] 107% | [3] 99.8% | [4] 97.3% | [5] 94.2% | [6] 98.3% | [8] 92% | [19] 95.7% | [9] 96.5% | [10] 95.3% | [11] 94.5% | [12] 82.1% | [13] 128% | [14] 96.1% | [15] 99.8% | [17] 115%

CC1(C)CC[C@]2(C(=O)O)CC[C@]3(C)C(=CCC4[C@@]5(C)C[C@@H](O)[C@@H]6OC(c7ccccc7O)OC[C@@]6(C)C5CC[C@]43C)C2C1 (some centres not stated)
inactive: [1] 29.8% | [2] 44.1% | [3] 72.6% | [4] 59.2% | [5] 28.6% | [7] 63.4% | [8] 82.4% | [19] 27% | [9] 84.7% | [20] 85.7% | [10] 39.9% | [11] 60.1% | [12] 54.8% | [13] 52.2% | [14] 25.3% | [15] 73.5% | [17] 46.8% | [18] 39.2%
